Compound activity: PubChem BioAssay, National Center for Advancing Translational Sciences (NCATS)
CRE Fsk mod = alters forskolin-stimulated CRE reporter signaling in CHO cells; CHO CRE-bla reporter (cAMP response element driving beta-lactamase), forskolin EC10, beta-lactamase ratio; Potency, µM (top dose mostly 38.2 µM), for inactives: at the top dose activity change, negative = inhibition, hits mostly activators; 71,000 compounds, 2.5% hits; active means well fitted activation curve with a large enough effect in the signal ratio, with a control signal flat, not every such curve was filed as active; inconclusive means small, poorly fitted or top-dose-only effect, or effect the other way, or a change in a side signal; the % refers to the signal ratio; further: % of control where 0% means no effect
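qHTS titration format; CRE-bla CHO reporter; stimulus EC10 NKH 477, a water-soluble forskolin. Read: CCF4 460/530 nm ratio. Potency expressed as AC50 for activators or inhibitors.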
HEK293 cAMP ctrl = raises cAMP in parental HEK293 cells, TSHR agonist counter-screen; Potency, µM (top dose mostly 57.1 µM), without a hit: top-dose activation, actives largely listed as activators; parental HEK293 CNG cAMP sensor, membrane potential fluorescence; 73,000 compounds, 2.5% hits; AID 938; active means well fitted activation curve with a large enough effect; inconclusive means small, poorly fitted or top-dose-only effect; inactive means no such curve, though single readings can be large or run the other way; further: % of control where 0% means no effect; nearly all actives have a fitted effect of over 55% in size
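Counterscreen for endogenous-receptor signalling: CNG-channel HEK 293 cells report cAMP rise by membrane depolarization. After 60 min dye equilibration with 100 uM RO 20-1724, compounds incubated 30 min before bottom-read fluorescence at 590 nm.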
Hsp90 Hop PPI = changes Hsp90-Hop TPR2A binding signal, up or down; AlphaScreen TPR2A-His6 binding biotin-Hsp90 C-terminal peptide; Potency, µM (top dose mostly 57 µM), for inactives: top-dose activity change, negative = inhibition; 71,000 compounds, 0.44% hits; active means well fitted curve in either direction with a large enough effect; inconclusive means small, poorly fitted or top-dose-only effect, or another doubt; further: on the % scale 0 is the no-effect control and ±100 the full control effect
IkB sig inh = IkB pathway inhibition in ABC-DLBCL cells | ABC-DLBCL IkBa-CBG/CBR dual luciferase ratio, 4 h; response scale: scaled: untreated 0%, proteasome inhibitor 100% | AID 445 | Potency, µM (titrated, usually from 57.1 µM), for the others: at the highest dose IkBa stabilization activation | 110,000 compounds, 0.04% hits; active means well fitted curve in the direction sought with a large enough effect in the signal ratio, not every such curve was filed as active; inconclusive means small, poorly fitted or top-dose-only effect, or a change in a side signal; the % refers to the signal ratio;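 further: the direction sought is a rising ratio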
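In this assay, an IκBα–CBG68 fusion accumulates when IKK-driven degradation is blocked; native CBR normalizes for cell number. OCI-Ly3 cells were treated 4 h with compound and doxycycline, then green and red light read after Chroma-Glo addition.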
TSHR agonist = TSH receptor (human) agonism; Potency, µM (top dose mostly 57.1 µM), without a hit: top-dose activation, actives largely listed as activators; HEK293-CNG-TSHR cells (CNG channel as cAMP sensor), membrane potential dye, cAMP; P16473; 73,000 compounds, 0.48% hits; active means well fitted activation curve with a large enough effect in the main read-out, with a control signal flat, not every such curve was filed as active; inconclusive means small, poorly fitted or top-dose-only effect, or a change in a side signal; inactive means no such curve, though single readings can be large or run the other way; % of control where 0% means no effect;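 further: the control signal comes from parental cells without the receptor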
Target sequence (P16473 whole entry, looked up): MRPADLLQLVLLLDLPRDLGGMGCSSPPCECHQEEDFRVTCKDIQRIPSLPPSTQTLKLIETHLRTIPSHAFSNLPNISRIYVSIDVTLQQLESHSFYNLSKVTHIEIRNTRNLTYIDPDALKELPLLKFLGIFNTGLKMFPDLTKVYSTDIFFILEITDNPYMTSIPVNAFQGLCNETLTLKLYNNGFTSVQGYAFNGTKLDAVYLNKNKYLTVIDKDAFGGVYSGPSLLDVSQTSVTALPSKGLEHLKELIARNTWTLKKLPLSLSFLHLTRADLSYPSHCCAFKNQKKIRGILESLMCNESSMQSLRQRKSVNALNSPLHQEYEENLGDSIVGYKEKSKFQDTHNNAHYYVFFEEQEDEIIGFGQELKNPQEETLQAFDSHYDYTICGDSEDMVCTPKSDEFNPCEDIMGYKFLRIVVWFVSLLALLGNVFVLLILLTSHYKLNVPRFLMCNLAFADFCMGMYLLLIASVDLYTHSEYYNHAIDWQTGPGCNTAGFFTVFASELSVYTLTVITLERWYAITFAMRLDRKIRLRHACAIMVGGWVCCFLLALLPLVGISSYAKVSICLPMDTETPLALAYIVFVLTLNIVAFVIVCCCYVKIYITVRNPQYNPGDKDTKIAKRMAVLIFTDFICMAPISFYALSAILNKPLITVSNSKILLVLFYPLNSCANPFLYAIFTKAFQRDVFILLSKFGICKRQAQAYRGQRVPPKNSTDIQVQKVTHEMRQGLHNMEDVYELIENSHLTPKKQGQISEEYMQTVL
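HEK 293 cells stably expressing TSHR and a modified CNG channel, with CNG-only parental cells as counterscreen, were preloaded 60 min at room temperature with membrane potential dye containing 100 uM RO 20-1724. Compound exposure was 30 min, and depolarization was read as fluorescence at 590 nm.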
Active calls of the source: *; ? = inconclusive; . = not tested or not shown; [ ] = dose if it differs, or a comment. This is a sample that favours compounds with a hit; in the whole collection about 3.5% have one here. Potency means the concentration at half of the fitted maximal effect.

SMILES	CRE Fsk mod	HEK293 cAMP ctrl	Hsp90 Hop PPI	IkB sig inh	TSHR agonist
CCn1c(=O)cc(OCC(=O)NCc2ccco2)c2ccccc21	13µM*	1%	?	1%	1%[11.4 µM]
CCN1C(=O)/C(=C2/Sc3ccc(OC)cc3N2C)SC1=Nc1cccc(O)c1	2.5µM*	-40%	-7%	?	?
O=C(NCc1ccncc1)C12CC3CC(CC(C3)C1)C2	8%	-24%	3%	1%	8%
COc1ccccc1CNc1nc(-c2ccc(C(=O)N(C)C)cc2)nc2ccccc12	?	?	-8%	-4%[11.4 µM]	?
CC(=O)NCCn1c(SCc2cc(=O)n3cc(Cl)ccc3n2)nc2ccccc2c1=O	0.63µM*	25%	-2%	-2%	.
COc1cccc(Nc2ncc3nc(C)c(=O)n(C4CC4)c3n2)c1	5µM*	15%	-4%	-5%[11.4 µM]	5%
CC(=O)[C@@H]1[C@H]2[C@@H](C(=O)[C@H]3OC[C@H]2O3)[C@@H]2C=Cc3ccccc3N12	-9%	-1%	?	2%[11.4 µM]	-1%
CCCOc1ccccc1C1CC(=O)Nc2cc3c(cc21)OCCO3 (stereo not drawn)	6.3µM*	25%	-14%	?	.
Cc1ccccc1CS(=O)(=O)Cc1ccc(C(=O)NCCCN2CCCC2=O)o1	-11%	4µM*	-1%	1%	?
CCOC(=O)c1cnn(-c2nc(C)cc(C)n2)c1N	3%	?	-4%	0%	?
Nn1c(SCC(=O)NC2CCCCC2)nnc1-c1ccccc1	-1%	7%	0%	?	-1%
COc1ccc(C(C(=O)NC2CCCC2)N(C(=O)c2ccco2)c2ccc3c(c2)OCO3)cc1OC (stereo not drawn)	-7%	17%	-5%	1%	10µM*
CSCCC(NC(=O)c1ccccc1)c1nc(-c2ccccc2)no1 (stereo not drawn)	-23%	16µM*	2%	?	?
COc1ccc(Nc2ncc3nc(-c4cccs4)c(=O)n(Cc4cccc(OC)c4)c3n2)cc1	-17%	11%	-2%	2%[11.4 µM]	-1%
COc1ccc(NC(=O)CSc2nncn3c2cc2occc23)c(OC)c1	.	.	.	14%	.
O=c1n(Cc2ccccc2Cl)c2sc3c(c2c2ncnn12)CCCC3	0.2µM*	28%	-3%	-3%	20µM*
c1nc2nc3c(c(N4CCOCC4)n2n1)CCCC3	2.5µM*	5%	0%	0%	2%
COc1ccccc1NC(=O)CSc1nnc(Cc2cccn2C)n1CCc1ccccc1	?	20µM*	-9%	0%	?
CCOc1ccc(CCNC(=O)c2oc3c(c2C)-c2[nH]ncc2CC3)cc1OCC	2.5µM*	8%	-4%[2.3 µM]	-1%	22%
CO[C@H]1COC(=O)[C@H]2CCCN2C(=O)C/C=C\[C@@H](C)[C@H](OC)COC(=O)[C@@H](OCc2ccccc2)/C=C\[C@@H]1C	.	6%[11.4 µM]	.	.	-4%[11.4 µM]
CC(C)C[C@@H](CC(=O)N[C@@H](CCCN)CC(=O)N[C@@H]1CCCC[C@H]1C(=O)N[C@H](CC(=O)N[C@@H](CCC(=O)O)CC(=O)O)Cc1ccccc1)NC(=O)[C@@H]1CCCC[C@H]1N	?	?	-11%	0%	?
COCCCn1c(-c2ccc(OC)cc2)nc2nc3ccccc3nc21	15%	-1%	0%	-2%	4%
O=C(CN1CCN(C2CCCCC2)CC1)Nc1ccccc1-c1ccccc1	-8%	16µM*	-3%	0%	?
CCn1c(=O)c2cc(C(=O)N3CCOCC3)sc2c2ccccc21	2µM*	-9%	-3%[2.3 µM]	6%	1%
c1coc(-c2nc3ccccc3nc2-c2ccco2)c1	13µM*	?	-8%	4%	?
SMILES	CRE Fsk mod	HEK293 cAMP ctrl	Hsp90 Hop PPI	IkB sig inh	TSHR agonist
CCOc1ccc(Nc2nc3c(S(=O)(=O)c4ccc(CC)cc4)nnn3c3ccc(Cl)cc23)cc1	.	.	.	0%	.
COC(=O)c1ccc(C(NC(=O)OCc2ccccc2)/C(I)=C/[C@@H](C)C(=O)Nc2ccccc2)cc1 (stereo partly drawn)	-14%	14%	-3%	.	27%
CCC(Sc1nnc(C)s1)C(=O)Nc1nccs1 (stereo not drawn)	?	25µM*	0%	3%	?
CNc1nc(-c2ccccc2CN(C)C)nc2ccccc12	?	?	-3%	-6%[11.4 µM]	?
N#Cc1cccc(NC(=O)N2CC[C@@]3(CCCN(C(=O)c4cccc(F)c4)C3)C2)c1	-1%	?	-1%	-5%[11.4 µM]	?
Cc1cccc(N2CCN(c3nc4ccccc4n4cnnc34)CC2)c1C	8%	2%	-2%	6%	13%
N#Cc1c(SCc2ccccc2)nc(N2CCOCC2)c2c1CCCC2	29%[7.6 µM]	12%[11.4 µM]	?	1%	16%[11.4 µM]
Cc1cc(SCC(=O)Nc2c(C)n(C)n(-c3ccccc3)c2=O)n2c(nc3ccccc32)c1C#N	25µM*	-8%	-5%	1%	-2%
CCNc1ncc2nc(CCc3ccccc3)c(=O)n(C3CC3)c2n1	13µM*	?	0%	-1%[11.4 µM]	?
O=C1C2Cc3c([nH]c4ccccc34)C(c3ccccc3)N2C(=O)C2Cc3c([nH]c4ccccc34)C(c3ccccc3)N12 (stereo not drawn)	.	-5%[11.4 µM]	.	.	-18%[11.4 µM]
CCn1nnc(NC(=O)c2ccccc2Br)n1	1%	32µM*	-3%	9%	?
Cc1[nH]c2ccccc2c1-c1cc(-c2cc(-c3c(C)[nH]c4ccccc34)nc(N)n2)nc(N)n1	?	-4%[11.4 µM]	-2%[11 µM]	1%[11.4 µM]	0%[11.4 µM]
COc1ccc(Cn2c(=O)oc3ccc(C)cc32)cc1OC	11%	27%	-1%	?	.
Cn1c(C(=O)OC(C(=O)NC2CCCC2)c2ccncc2)cc2sccc21 (stereo not drawn)	-5%	?	-7%	-1%	?
O=C(NCCCN1CCOCC1)c1ccc(Cc2nc3ccccc3[nH]2)cc1	.	-9%	.	.	-4%
COC(=O)NC(CC(C)=O)c1ccc2c(c1)OCO2 (stereo not drawn)	.	0%[11.4 µM]	.	.	3%[11.4 µM]
O=C1c2ccccc2C(=O)N1CCCCN(C(=O)c1ccco1)c1ccc(Cl)cc1	?	25µM*	0%	?	?
CS(=O)(=O)N1CCC2(CC1)CN(Cc1ccc(C#N)cc1)C2	-5%	-5%	-2%	3%[11.4 µM]	0%
CCC(=O)Nc1cccc(-c2cn3ccsc3n2)c1	5%	-3%	-5%	0%	-12%
Cc1sc2c(c1C)c(=O)n(Cc1ccccc1)c(=O)n2Cc1ccc(F)cc1	.	.	.	-3%	.
CC[C@@H]1O[C@]2(C=C[C@@H]1C)C[C@H]1C[C@H](CC=C(C)[C@@H](O[C@@H]3C[C@H](OC)[C@H](O[C@@H]4C[C@H](OC)[C@H](O)[C@H](C)O4)[C@H](C)O3)[C@@H](C)C=CC=C3CO[C@@H]4[C@@H](O)C(C)=C[C@@H](C(=O)O1)[C@]34O)O2	1%[17.1 µM]	-5%[25.6 µM]	-4%[26 µM]	-1%[25.6 µM]	3%[25.6 µM]
Cc1ccc(C2/C(=C(\O)c3c(C)nc4ccccn34)C(=O)C(=O)N2CCCN(C)C)o1 (stereo not drawn)	14%	0%	-1%	-2%	-21%
CCOC(=O)C[C@@H](C(=O)OCC)[C@@H]1CCCCC1=O	.	0%[11.4 µM]	.	.	6%[11.4 µM]
COc1ccc(C2=NOC(C(=O)NCc3ccccc3)C2)cc1 (stereo not drawn)	?	?	-4%	1%	?
Cc1sc2nc(CN3CCOCC3)nc(Oc3ccc(NC(=O)c4ccco4)cc3)c2c1C	3.2µM*	9%	-5%	0%	27%
CCCc1nc(SCc2ccccn2)c2c(=O)n(C)c(=O)n(C)c2n1	5µM*	21%	4%	6%	30%
CCOC(=O)N1CCC(n2c(SCC(=O)NCCC3=CCCCC3)nc3ccccc3c2=O)CC1	1%	6.3µM*	-1%	?	?
